# KB-3-1 tox: qHTS assay for MDR1-selective chemotherapeutics: Primary screen using the parental adenocarcinoma cell KB-3-1; 400,000 compounds, 1.4% hits; KB-3-1 viability, CellTiter-Glo ATP luminescence, 72 h; Potency, µM (series often up to 46.1 µM), most hits filed as cytotoxic; AID 1347075, 2019; further: potency means the concentration at half of the fitted maximal effect; on the % scale 0 is the no-effect control and ±100 the full control effect; nearly all actives have a fitted effect of over 60% in size
#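 Parental KB-3-1 viability, qHTS format: 72 h compound exposure, 37 °C; CellTiter-Glo; media-only wells and DMSO plates as controls; concentration-effect fits on corrected data.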
# DRD3 agonist: qHTS of D3 Dopamine Receptor Agonist: qHTS | D3R DiscoveRx beta-arrestin cells, luminescence, 90 min | max activation, % | 410,000 compounds, 0.58% hits; in the data active means max activation above about 30%; further: 0% is about no effect
# Target sequence (P35462 whole entry, looked up): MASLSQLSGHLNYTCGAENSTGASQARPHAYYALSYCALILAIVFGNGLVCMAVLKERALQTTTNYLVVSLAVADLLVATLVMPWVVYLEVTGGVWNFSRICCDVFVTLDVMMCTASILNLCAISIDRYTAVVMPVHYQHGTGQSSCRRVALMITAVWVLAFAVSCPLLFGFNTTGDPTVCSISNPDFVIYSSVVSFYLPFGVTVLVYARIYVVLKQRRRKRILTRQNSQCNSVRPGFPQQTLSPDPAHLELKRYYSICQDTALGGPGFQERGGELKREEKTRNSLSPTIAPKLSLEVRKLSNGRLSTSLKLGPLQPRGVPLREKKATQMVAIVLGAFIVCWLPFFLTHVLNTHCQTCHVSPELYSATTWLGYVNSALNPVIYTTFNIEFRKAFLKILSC
#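 Agonist mode: compounds and dopamine controls were applied to plated cells for 90 min at 37 degrees C after an overnight attachment at 1500 cells/well. Luminescent read-out followed 30 - 60 minutes at room temperature with DiscoveRx detection reagent.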
# D3 antag: qHTS of D3 Dopamine Receptor Antagonist: qHTS | D(3) dopamine receptor (Homo sapiens), P35462 | D3R cells, DiscoveRx beta-arrestin luminescence, antagonist mode; hits give low values | max response, negative = inhibition, % | 360,000 compounds, 2.5% hits | AID 652054, 2013; in the data active means max response below about -50%; inconclusive means no clear call, values can overlap the other calls; further: on the % scale 0 is the no-effect control and ±100 the full control effect
#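 Cells expressing the human receptor were seeded at 1500 cells/well, incubated overnight at 37 degrees C in 5% CO2, then exposed to library compounds with dopamine controls for 90 minutes at 37 degrees C before luminescent detection.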
# KB-V1 MDR tox: qHTS assay for MDR1-selective chemotherapeutics: Primary screen using the drug-selected MDR subline cells KB-V1. KB-V1 MDR cells viability, CellTiter-Glo, 72 h. Potency, µM (doses to about 46.1 µM), actives largely listed as cytotoxic. 400,000 compounds, 3.4% hits. AID 1347076, 2019; further: potency means the concentration at half of the fitted maximal effect; on the % scale 0 is the no-effect control and ±100 the full control effect; nearly all actives have a fitted effect of over 60% in size
#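 Drug-selected KB-V1 cells, grown in DMEM lacking phenol red with 10% FBS, receive compound titrations; after three days at 37 degrees C, surviving cell ATP is quantified by CellTiter-Glo luminescence and responses normalized and curve-fitted.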
# MCF10A rereplic: A quantitative high throughput screen for small molecules that induce DNA re-replication in MCF 10a normal breast cells | Potency, µM (doses to about 46.1 µM), for inactives: top-dose activity, positive = re-replication, hits mostly activators | MCF 10A DNA re-replication, Hoechst nuclear intensity, 48 h | 350,000 compounds, 2.9% hits; further: potency means the concentration at half of the fitted maximal effect; % of control where 0% means no effect; nearly all actives have a fitted effect of over 50% in size
# SW480 rereplic: A quantitative high throughput screen for small molecules that induce DNA re-replication in SW480 colon adenocarcinoma cells | AID 624297, 2012 | Potency, µM (doses to about 46.1 µM), for inactives: at the top dose re-replication activation, most hits filed as activators | 340,000 compounds, 1.8% hits | SW480 DNA re-replication, Hoechst DNA content imaging, 48 h; further: potency means the concentration at half of the fitted maximal effect; % of control where 0% means no effect; nearly all actives have a fitted effect of over 55% in size
#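 Treated cells incubate 48 hr (37 C, 5% CO2), are stained 40 min with Hoechst, and nuclear fluorescence is enumerated; a rise in nuclei with high DNA signal marks re-replication.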
# * hit, by the source's call; i = inactive; ? = inconclusive; . = not tested or not shown; ! = not confirmed by another sample; [ ] = dose if it differs, or a comment. The list is not random: actives were taken first. Their share in the collection is about 8.9%. Unless noted, the call rests on the fitted dose curve; in most records, active means well fitted curve in the direction sought with a large enough effect; inconclusive means small, poorly fitted or top-dose-only effect, or another doubt; inactive means no such curve, though single readings can be large; an effect the other way counts as inactive or inconclusive.
SMILES,KB-3-1 tox,DRD3 agonist,D3 antag,KB-V1 MDR tox,MCF10A rereplic,SW480 rereplic
S=C(NCc1ccccc1)Nc1cccc2cnccc12,i,3,-11,?,18%,-9%
O=C1CCCCc2sc(Br)c([N+](=O)[O-])c2N1,i,-11,-30,i,?,2.9µM*
CCOc1ccc(C2CC(=O)Nc3c2c(=O)[nH]c2ncnn32)cc1 (configuration not stated),i,-11,.,i,.,.
Cc1ccccc1CSCCNC(=O)c1ccccc1,i,-16,4,16µM*,9%,1%
O=C(CSc1nnc(Nc2ccccc2)s1)NCc1ccco1,i,-1,15,i,0%,-7%
COc1ccc(NC(=O)CN2C(=O)CCn3nc(-c4cccn4C)cc32)cc1,i,-2,.,i,.,.
Cc1ccsc1/C=N/n1c(-c2ccco2)n[nH]c1=S,i,-4,-59*,i,-185%[0.0737 µM],5%
CC(=O)c1c(C)[nH]c(C(=O)N2CCCC(C)C2)c1C (configuration not stated),i,4,8,i,9%,2.3µM*
COc1ccc(CN(C)CC(=O)NC2CCCc3ccccc32)cc1OC (configuration not stated),i,1,2,?,?,4.1µM*
Cc1cccc(N2CCN(C(=O)CCCn3c(=O)c4cccn4c4cccnc43)CC2)c1C,i,14,32,?,?,-15%
Cc1cc(Cl)ccc1Oc1ncc(-c2ccc(Cl)cc2)cn1,i,-7,-17,18µM*,26%,3%
CCOC(=O)c1c(NC(=O)c2ccc(Cl)cc2)csc1C,i,6,14,9.2µM*,-58%,-66%
CS(=O)(=O)N(CC(=O)N1CCOCC1)c1ccccc1Br,i,6,-6,i,0%,3%
C=CCn1c(SCC(N)=O)nnc1-c1cccc(Br)c1,i,-4,2,i,1%,-4%
COC(=O)CSc1nnc(C2COc3ccccc3O2)n1-c1ccccc1 (configuration not stated),i,3,8,i,21µM*,23%
c1ccc(CC2=NCCN2)cc1,i,-1,-5,i,-1%,-24%
N#Cc1ccc(OCCN2CCc3ccccc3C2)cc1,i,2,-79*,i,?,?
COc1cc2cc(C(c3nnnn3C3CCCCC3)N(C)C3CCCCC3)c(=O)[nH]c2cc1OC (configuration not stated),21µM*,-25,?,23µM*,2%,14%
O=C(Nc1ccc(S(=O)(=O)N2CCOCC2)cc1)C1CCN(S(=O)(=O)c2ccccc2)CC1,?,-10,-12,i,-5%,4%
COCCn1ccc2c(OCC(=O)Nc3ccccc3F)cccc2c1=O,i,5,.,i,.,.
COc1cc(/C=C(\C#N)C(=O)NCC2CCCO2)ccc1OC(=O)c1ccco1 (configuration not stated),i,-10,-53*,i,-1%,-4%
O=c1c(Cl)c(N/N=C/c2ccc(Br)cc2)cnn1-c1ccccc1,i,11,-10,i,7.1µM*,?
O=C(O)c1ccccc1C(=O)Nc1ccc(Br)c(C(F)(F)F)c1,i,1,3,i,-3%,10%
CCc1ccc(N(CC(=O)NC(C)C)C(=O)CCC(=O)Nc2ccccn2)cc1,i,-7,8,i,-5%,-3%
Cc1ccc(-n2nc(C(=O)N3CCN(c4ccccc4F)CC3)c(=O)n(C)c2=O)cc1,i,4,.,i,.,.
SMILES,KB-3-1 tox,DRD3 agonist,D3 antag,KB-V1 MDR tox,MCF10A rereplic,SW480 rereplic
COc1cc(CN(C(=O)c2oc3ccccc3c2C)C2CCS(=O)(=O)C2)cc(OC)c1OC (configuration not stated),i,6,.,i,.,.
COc1ccc(OC)c(C(=O)c2ccc(C(=O)Nc3ccccc3)cc2)c1,i,-5,-9,23µM*,4%,-10%
CCOc1cc(/C=N\Nc2ccc([N+](=O)[O-])cc2)ccc1OCC(=O)Nc1ccc(C)c(C)c1,i,-6,-15,i,16µM*,?
COC(=O)c1cc(-c2ccc(Br)cc2)on1,i,-2,-21,i,1%,-2%
O=C(O)[C@H]1/C(=C/CO)O[C@@H]2CC(=O)N21,.,4,.,.,.,.
CC(C)c1ccc(C2=CC(c3ccc(C(C)C)cc3)n3nnnc3N2)cc1 (configuration not stated),i,5,.,i,.,.
C[C@H](NC(=O)OC(C)(C)C)c1nnc(SCc2ccc(Cl)cc2Cl)o1,?,-10,.,18µM*,.,.
O=C(Nc1ccccc1)c1cnc(-c2ccccc2)nc1-c1ccccc1,i,43*,28,10µM*,?,13µM*
c1ccc(OCCOCCOc2ccccc2)cc1,i,-3,-4,i,0%,0%
COc1ccc(NC(=O)C2Cc3c(-c4cccc(NC(C)=O)c4)ccnc3O2)cn1 (configuration not stated),4.6µM*,-13,-24,i,.,.
CC1CCCN(C(=O)c2ccc3c(c2NCCO)C(=O)c2ccccc2C3=O)C1 (configuration not stated),i,-6,-9,4.6µM*,6%,-5%
CCCCC12CN3CC(C)(CN(C1)C3c1c[nH]c3ccccc13)C2=O (configuration not stated),i,5,.,i,.,.
CCN(c1ccccc1)S(=O)(=O)c1ccc(N2CCN(c3ccc(OC)cc3)CC2)nc1,i,-1,3,i,-5%,-15%
CCOc1cc(CNC2CCCC2)ccc1OCc1ccccc1Cl,?,-16,?,21µM*,?,117%
O=S(=O)(c1cccc(F)c1)N1CCC(c2nc3ccccc3s2)CC1,i,-9,.,i,.,.
CC(=O)Nc1ccc(S(=O)(=O)N2CCN(CC3CC4C=CC3C4)CC2)cc1 (configuration not stated),i,-1,-7,?,12%,1.3µM*

# From PubChem BioAssay
